Inconclusive results are not listed. Active and inactive are the calls of the source. Rule for the calls, unless noted: active = hit-call score of the fitted dose curve at least 0.9, where 1 is the maximum; inconclusive = response in the unintended direction; inactive = score below 0.9.
Assays:
[1] = biological target: Sodium channel protein type 1 subunit alpha (Rattus norvegicus) (UniProt P04774); assay: NVS_IC_rNaCh_site2: NovaScreen (NVS) Ion Channel Assay for rat Sodium Channel, Site 2 (NaCh) (AID 2283322);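 note: hit means loss of radioligand binding signal relative to DMSO so AC50 marks displacement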
Outline: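 Membranes: rat forebrain. Format: competitive radioligand displacement, filter separation, scintillation readout, 1 h exposure. Primary screen in duplicate at 25 uM; actives retested in concentration series.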

[2] = biological target: rat Glutamate, NMDA Agonist Site (GluNMDA), Grin1 (gene 24408) (UniProt P35439); assay: NVS_LGIC_rGluNMDA_Agonist: NovaScreen (NVS) Ligand-Gated Ion Channel Assay for rat Glutamate, NMDA Agonist Site (GluNMDA) (AID 2283327)
Outline: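 Rat forebrain membranes, radioligand binding in the agonist-site protocol; 1 h after dosing; filter-based scintillation counting. Single-concentration duplicate screen at 25 uM, then concentration-response up to 50 uM for actives; gain-of-signal vs DMSO.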

[3] = biological target: Glutamate receptor ionotropic, kainate 1 (Rattus norvegicus) (UniProt P22756); assay: NVS_IC_rKAR: NovaScreen (NVS) Ion Channel Assay for rat Kainic Acid Receptors (KAR) (AID 2283334; active = hit-call score of the fitted dose curve at least 0.9, where 1 is the maximum; inactive = score below 0.9)
Outline: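 Radioligand displacement binding using rat forebrain membranes, 1 h incubation, filter-based scintillation counting. Screened in duplicate at 25 uM, with actives retested in concentration-response up to 50 uM; fitted against DMSO.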

[4] = biological target: rat Glutamate, MK-801 Agonist Site (GluNMDA_MK801), Grin1 (gene 24408) (UniProt P35439); assay: NVS_LGIC_rGluNMDA_MK801_Agonist: NovaScreen (NVS) Ligand-Gated Ion Channel Assay for rat Glutamate, MK-801 Agonist Site (GluNMDA_MK801) (AID 2283340)
Outline: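 Radioligand binding at MK-801 site in rat forebrain membranes, 1.5 h incubation, filter-based scintillation counting. Initially 25 uM in duplicate; actives then run in concentration-response up to 50 uM, fitted for gain of signal versus DMSO.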

[5] = biological target: rat Vasopressin 1 Receptor (V1), Avpr1a (gene 25107) (UniProt P30560); assay: NVS_GPCR_rV1: NovaScreen (NVS) G Protein-Coupled Receptor Assay for rat Vasopressin 1 Receptor (V1) (AID 2283316)
Outline: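 Radioligand binding on rat liver membranes, 1.5 h incubation, filter-based scintillation counting. Single 25 uM screen in duplicate; chemicals meeting threshold (e.g. 30% inhibition) run in concentration-response up to 50 uM.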

[6] = biological target: rat Opioid Receptor, Non-selective Binding, Oprm1 (gene 25601) (UniProt P33535); assay: NVS_GPCR_rOpiate_NonSelective: NovaScreen (NVS) G Protein-Coupled Receptor Assay for rat Opioid Receptor, Non-selective Binding (AID 2283318)
Outline: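 Rat forebrain membranes, cell-free radioligand binding with filter-based scintillation counting, read 1.5 h after dosing. Primary screen in duplicate at 25 uM; actives retested in concentration series. Loss of signal versus DMSO baseline scored.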

[7] = NVS_IC_rCaDHPRCh_L: NovaScreen (NVS) Ion Channel Assay for rat Calcium Channel, Type L, Dihydropyridine Site (CaDHPRCh_L) (AID 2283320)
Outline: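 Radioligand binding to dihydropyridine site on rat cortical membranes, filter-based scintillation counting, 1 h after dosing. Screened in duplicate at 25 uM; actives rerun in concentration-response up to 50 uM. Loss of signal versus DMSO baseline.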

[8] = biological target: human Serotonin, 5-Hydroxytryptamine Receptor 3 (5HT3), HTR3A (gene 3359) (UniProt P46098); assay: NVS_LGIC_h5HT3: NovaScreen (NVS) Ligand-Gated Ion Channel Assay for human Serotonin, 5-Hydroxytryptamine Receptor 3 (5HT3) (AID 2283325)
Outline: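 Radioligand displacement binding to human 5-HT3 from HEK293 membranes, read by filter-based scintillation counting after 1 h. Screen at 25 uM in duplicate; chemicals passing threshold were retested in concentration-response up to 50 uM.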

[9] = biological target: rat Gamma-Aminobutyric Acid Type A Receptor, Non-Selective (GABAR-NonSelective), Gabra1 (gene 29705) (UniProt P62813); assay: NVS_LGIC_rGABAR_NonSelective: NovaScreen (NVS) Ligand-Gated Ion Channel Assay for rat Gamma-Aminobutyric Acid Type A Receptor, Non-Selective (GABAR-NonSelective) (AID 2283326)
Outline: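 Radioligand displacement on rat whole-brain extract, 1 h, filter scintillation readout; signal loss fitted versus DMSO. Primary screen in duplicate at 25 uM; hits (e.g. ≥30% inhibition) retested in concentration-response up to 50 uM.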

[10] = biological target: human Peripheral-type Benzodiazepine Receptor (PBR), TSPO (gene 706) (UniProt P30536); assay: NVS_MP_hPBR: NovaScreen (NVS) Membrane Protein Assay for human Peripheral-type Benzodiazepine Receptor (PBR) (AID 2283331);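 note: hits reduce radioligand binding relative to DMSO baseline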
Outline: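 Radioligand displacement on human colonic cell membranes, 1 h incubation; bound radioactivity by filtration and scintillation counting. Primary screen in duplicate at 25 uM single concentration, actives followed up in concentration series; loss of binding versus DMSO.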

[11] = biological target: Voltage-gated inwardly rectifying potassium channel KCNH2 (Homo sapiens) (UniProt Q12809); assay: NVS_IC_hKhERGCh: NovaScreen (NVS) Ion Channel Assay for human Potassium Channel ERG (KhERGCh) (AID 2283333)
Outline: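 Cell-free radioligand competition binding on hERG protein extracted from CHO cells, read by filter-based scintillation counting 0.75 h after dosing. Primary screen at 25 uM in duplicate, actives followed in concentration series. Signal loss fitted versus DMSO.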

[12] = biological target: rat Peripheral-type Benzodiazepine Receptor (PBR), Tspo (gene 24230) (UniProt P16257); assay: NVS_MP_rPBR: NovaScreen (NVS) Membrane Protein Assay for rat Peripheral-type Benzodiazepine Receptor (PBR) (AID 2283335)
Outline: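 Rat kidney membranes; radioligand binding with displacement, filter-based scintillation counting, 1 h incubation. Primary screen in duplicate at 25 uM, actives followed in concentration series; loss of binding vs DMSO.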

[13] = biological target: Small conductance calcium-activated potassium channel protein 1 (Rattus norvegicus) (UniProt P70606); assay: NVS_IC_rKCaCh: NovaScreen (NVS) Ion Channel Assay for rat Potassium Channel, Ca2+ Act., VI (KCaCh) (AID 2283336)
Outline: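 Radioligand binding to rat forebrain membranes, cell-free, read 1 hour after dosing by filter-based scintillation counting. Compounds first run in duplicate at 25 uM, actives then in concentration series; loss of signal vs DMSO indicates displacement.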

[14] = NVS_IC_rCaBTZCHL: NovaScreen (NVS) Ion Channel Assay for Calcium Channel, Type L, Benzothiazepine Site (CaBTZCHL) (AID 2283337)
Outline: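 Scintillation counting of filter-bound radioligand gave the read-out, with reduced binding versus DMSO scored as activity. Membranes came from rat cortex and were read 1.5 h after compound addition. Chemicals were screened first in duplicate at 25 uM.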

[15] = biological target: bovine Gamma-Aminobutyric Acid Type A Receptor Agonist (GABAR Agonist), GABRA1 (gene 780973) (UniProt P08219); assay: NVS_LGIC_bGABAR_Agonist: NovaScreen (NVS) Ligand-Gated Ion Channel Assay for bovine Gamma-Aminobutyric Acid Type A Receptor Agonist (GABAR Agonist) (AID 2283338)
Outline: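 Radioligand binding to bovine cerebellar membranes in agonist format, read by filter-based scintillation counting after 1 h. Primary screen in duplicate at 25 uM, with actives followed in concentration series. Gain of signal versus DMSO.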

[16] = biological target: rat Thyrotropin Releasing Hormone Receptor (TRH), Trhr (gene 25570) (UniProt Q01717); assay: NVS_GPCR_rTRH: NovaScreen (NVS) G Protein-Coupled Receptor Assay for rat Thyrotropin Releasing Hormone Receptor (TRH) (AID 2283329);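 note: hit means lower bound tracer signal versus DMSO baseline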
Outline: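 Competitive radioligand binding on rat forebrain membrane preparations, with filtration and scintillation readout after 4 h. Primary testing in duplicate at 25 uM; actives confirmed in concentration-response. DMSO defined baseline.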

Chain of rat Peripheral-type Benzodiazepine Receptor (PBR), Tspo (gene 24230) (P16257 whole entry, looked up): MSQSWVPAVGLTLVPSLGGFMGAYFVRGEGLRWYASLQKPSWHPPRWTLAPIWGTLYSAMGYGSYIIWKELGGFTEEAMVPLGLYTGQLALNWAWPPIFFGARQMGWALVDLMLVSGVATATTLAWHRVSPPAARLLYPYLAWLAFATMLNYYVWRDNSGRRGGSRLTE
Chain of rat Vasopressin 1 Receptor (V1), Avpr1a (gene 25107) (P30560 whole entry, looked up): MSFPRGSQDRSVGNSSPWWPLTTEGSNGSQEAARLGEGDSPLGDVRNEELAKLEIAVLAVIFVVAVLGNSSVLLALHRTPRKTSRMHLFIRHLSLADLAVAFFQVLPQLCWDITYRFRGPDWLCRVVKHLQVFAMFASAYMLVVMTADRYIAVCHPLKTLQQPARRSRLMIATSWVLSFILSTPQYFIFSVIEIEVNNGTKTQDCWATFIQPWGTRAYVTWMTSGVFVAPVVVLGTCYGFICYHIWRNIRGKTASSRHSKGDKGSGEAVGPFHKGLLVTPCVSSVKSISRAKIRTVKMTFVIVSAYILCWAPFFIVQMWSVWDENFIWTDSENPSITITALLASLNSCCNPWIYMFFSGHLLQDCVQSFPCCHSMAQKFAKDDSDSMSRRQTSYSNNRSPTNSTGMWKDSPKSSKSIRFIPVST
Chain of human Peripheral-type Benzodiazepine Receptor (PBR), TSPO (gene 706) (P30536 whole entry, looked up): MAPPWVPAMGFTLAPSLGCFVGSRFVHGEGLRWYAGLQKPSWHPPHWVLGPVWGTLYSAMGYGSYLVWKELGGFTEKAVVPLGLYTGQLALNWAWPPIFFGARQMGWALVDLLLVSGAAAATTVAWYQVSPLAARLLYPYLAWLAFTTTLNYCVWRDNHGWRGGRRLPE
Chain of rat Opioid Receptor, Non-selective Binding, Oprm1 (gene 25601) (P33535 whole entry, looked up): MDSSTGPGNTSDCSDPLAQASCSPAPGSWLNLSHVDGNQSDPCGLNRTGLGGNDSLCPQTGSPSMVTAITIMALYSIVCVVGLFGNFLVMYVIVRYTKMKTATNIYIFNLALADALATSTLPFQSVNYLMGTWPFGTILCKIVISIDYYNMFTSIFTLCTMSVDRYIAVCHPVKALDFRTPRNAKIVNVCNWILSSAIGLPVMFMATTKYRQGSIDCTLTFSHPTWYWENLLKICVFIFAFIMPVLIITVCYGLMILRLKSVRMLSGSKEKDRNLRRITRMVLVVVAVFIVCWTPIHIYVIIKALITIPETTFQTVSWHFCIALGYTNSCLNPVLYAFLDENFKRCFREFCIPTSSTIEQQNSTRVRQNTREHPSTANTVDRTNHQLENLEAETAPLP
Chain of human Serotonin, 5-Hydroxytryptamine Receptor 3 (5HT3), HTR3A (gene 3359) (P46098 whole entry, looked up): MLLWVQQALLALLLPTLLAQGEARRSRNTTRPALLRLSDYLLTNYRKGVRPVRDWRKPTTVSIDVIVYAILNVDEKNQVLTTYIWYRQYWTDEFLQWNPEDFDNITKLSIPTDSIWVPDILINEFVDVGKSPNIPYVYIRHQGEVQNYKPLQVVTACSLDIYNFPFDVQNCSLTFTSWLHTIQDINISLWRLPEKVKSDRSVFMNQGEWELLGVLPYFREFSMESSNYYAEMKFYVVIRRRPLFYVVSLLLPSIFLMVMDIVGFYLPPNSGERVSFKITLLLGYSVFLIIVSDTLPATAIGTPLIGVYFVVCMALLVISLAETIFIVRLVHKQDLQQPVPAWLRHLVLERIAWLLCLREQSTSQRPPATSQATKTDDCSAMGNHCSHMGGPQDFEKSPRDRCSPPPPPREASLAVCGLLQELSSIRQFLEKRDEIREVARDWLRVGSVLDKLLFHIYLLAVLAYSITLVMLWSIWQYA
Chain of bovine Gamma-Aminobutyric Acid Type A Receptor Agonist (GABAR Agonist), GABRA1 (gene 780973) (P08219 whole entry, looked up): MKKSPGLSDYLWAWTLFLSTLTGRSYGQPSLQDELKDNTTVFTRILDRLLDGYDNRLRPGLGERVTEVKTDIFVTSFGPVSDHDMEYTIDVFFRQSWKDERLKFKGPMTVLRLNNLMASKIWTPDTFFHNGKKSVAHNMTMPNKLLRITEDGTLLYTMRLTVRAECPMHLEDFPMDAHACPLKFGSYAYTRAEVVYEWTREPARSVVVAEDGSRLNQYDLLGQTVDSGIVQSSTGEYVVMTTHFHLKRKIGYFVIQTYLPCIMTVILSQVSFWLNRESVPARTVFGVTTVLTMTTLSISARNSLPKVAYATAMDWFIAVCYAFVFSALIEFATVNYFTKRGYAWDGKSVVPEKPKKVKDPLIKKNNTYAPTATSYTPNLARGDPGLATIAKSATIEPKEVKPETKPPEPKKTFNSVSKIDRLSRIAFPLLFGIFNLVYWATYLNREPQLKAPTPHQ
Chain of rat Gamma-Aminobutyric Acid Type A Receptor, Non-Selective (GABAR-NonSelective), Gabra1 (gene 29705) (P62813 whole entry, looked up): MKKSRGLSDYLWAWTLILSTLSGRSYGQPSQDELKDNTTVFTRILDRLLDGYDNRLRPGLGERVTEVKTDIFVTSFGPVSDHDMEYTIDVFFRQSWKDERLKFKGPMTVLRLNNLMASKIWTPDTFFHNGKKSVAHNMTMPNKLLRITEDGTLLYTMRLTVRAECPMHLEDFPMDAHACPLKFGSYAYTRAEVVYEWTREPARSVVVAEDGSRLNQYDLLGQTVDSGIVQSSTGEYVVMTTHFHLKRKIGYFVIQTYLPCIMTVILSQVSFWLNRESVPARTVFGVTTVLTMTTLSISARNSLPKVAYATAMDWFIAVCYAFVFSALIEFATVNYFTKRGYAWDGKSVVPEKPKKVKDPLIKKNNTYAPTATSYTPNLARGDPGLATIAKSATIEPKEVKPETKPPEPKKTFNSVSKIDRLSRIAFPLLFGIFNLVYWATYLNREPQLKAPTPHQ
Chain of Voltage-gated inwardly rectifying potassium channel KCNH2 (Homo sapiens) (Q12809 whole entry, looked up): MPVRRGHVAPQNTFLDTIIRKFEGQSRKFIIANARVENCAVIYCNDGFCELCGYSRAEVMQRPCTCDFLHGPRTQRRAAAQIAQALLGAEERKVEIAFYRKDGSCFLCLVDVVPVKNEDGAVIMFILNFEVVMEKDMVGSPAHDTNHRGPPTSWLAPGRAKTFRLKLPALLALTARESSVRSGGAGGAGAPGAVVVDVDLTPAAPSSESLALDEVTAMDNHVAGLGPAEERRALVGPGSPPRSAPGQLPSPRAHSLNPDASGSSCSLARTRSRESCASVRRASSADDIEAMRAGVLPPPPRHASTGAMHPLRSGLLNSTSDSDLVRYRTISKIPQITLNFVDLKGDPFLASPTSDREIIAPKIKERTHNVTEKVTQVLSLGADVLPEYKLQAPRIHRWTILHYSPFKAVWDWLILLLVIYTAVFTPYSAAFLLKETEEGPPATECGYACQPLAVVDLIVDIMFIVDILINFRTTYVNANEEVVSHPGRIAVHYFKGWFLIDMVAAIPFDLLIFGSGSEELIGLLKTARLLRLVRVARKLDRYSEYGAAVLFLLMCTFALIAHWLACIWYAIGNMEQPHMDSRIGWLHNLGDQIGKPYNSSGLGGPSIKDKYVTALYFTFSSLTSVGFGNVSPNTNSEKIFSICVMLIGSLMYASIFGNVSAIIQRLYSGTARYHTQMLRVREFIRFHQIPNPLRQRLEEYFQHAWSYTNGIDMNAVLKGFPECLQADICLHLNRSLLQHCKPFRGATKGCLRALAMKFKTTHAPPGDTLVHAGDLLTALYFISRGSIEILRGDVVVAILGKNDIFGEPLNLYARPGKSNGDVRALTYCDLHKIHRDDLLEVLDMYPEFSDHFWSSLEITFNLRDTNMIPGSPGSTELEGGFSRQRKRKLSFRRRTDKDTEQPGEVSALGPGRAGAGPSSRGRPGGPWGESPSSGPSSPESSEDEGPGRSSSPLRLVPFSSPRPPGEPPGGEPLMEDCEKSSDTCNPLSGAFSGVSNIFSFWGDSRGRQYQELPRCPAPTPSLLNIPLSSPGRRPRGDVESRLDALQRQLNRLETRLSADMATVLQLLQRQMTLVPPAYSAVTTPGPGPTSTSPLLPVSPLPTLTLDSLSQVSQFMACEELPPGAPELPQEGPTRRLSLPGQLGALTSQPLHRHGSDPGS
Chain of Glutamate receptor ionotropic, kainate 1 (Rattus norvegicus) (P22756 whole entry, looked up): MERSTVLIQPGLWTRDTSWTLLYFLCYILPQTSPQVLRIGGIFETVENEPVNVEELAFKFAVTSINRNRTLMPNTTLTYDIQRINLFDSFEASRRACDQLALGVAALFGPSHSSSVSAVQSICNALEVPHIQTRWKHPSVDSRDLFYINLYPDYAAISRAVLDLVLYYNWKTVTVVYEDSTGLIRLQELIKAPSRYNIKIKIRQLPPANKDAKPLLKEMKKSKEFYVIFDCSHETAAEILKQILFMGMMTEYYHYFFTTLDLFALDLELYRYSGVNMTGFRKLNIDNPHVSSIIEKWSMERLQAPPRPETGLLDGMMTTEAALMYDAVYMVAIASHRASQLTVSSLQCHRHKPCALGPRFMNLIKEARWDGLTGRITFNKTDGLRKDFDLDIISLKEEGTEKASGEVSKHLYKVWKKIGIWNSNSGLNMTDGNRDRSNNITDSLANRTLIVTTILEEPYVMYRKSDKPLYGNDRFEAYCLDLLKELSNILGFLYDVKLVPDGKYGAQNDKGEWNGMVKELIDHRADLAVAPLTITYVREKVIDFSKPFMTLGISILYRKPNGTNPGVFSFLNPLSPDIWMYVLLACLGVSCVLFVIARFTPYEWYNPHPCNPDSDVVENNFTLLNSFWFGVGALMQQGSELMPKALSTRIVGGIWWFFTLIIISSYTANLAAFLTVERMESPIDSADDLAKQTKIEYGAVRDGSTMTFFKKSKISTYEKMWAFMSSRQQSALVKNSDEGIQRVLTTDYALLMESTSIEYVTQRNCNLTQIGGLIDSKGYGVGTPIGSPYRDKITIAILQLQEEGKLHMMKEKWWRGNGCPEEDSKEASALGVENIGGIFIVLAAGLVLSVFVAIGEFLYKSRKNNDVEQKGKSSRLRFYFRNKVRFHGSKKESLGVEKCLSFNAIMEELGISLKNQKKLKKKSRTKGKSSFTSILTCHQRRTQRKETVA

Q: With O=c1[nH]c2ccc(S(=O)CCN3CCC(Cc4ccc(F)cc4)CC3)cc2o1 (centres undefined) as the compound, how does the AC50 [1] read?
A: Its AC50 is 6.76 µM (active).

Q: What about the outcome [2] of the same compound?
A: Its outcome is “inactive”.

Q: What about the outcome [3] of the same compound?
A: The outcome was “inactive”.

Q: And the outcome [4]?
A: Its outcome is “inactive”.

Q: For Cc1ccc(N)cc1O, which outcome [5] is on record?
A: Its outcome is “inactive”.

Q: With COc1cccc(-c2ccc(/C=C\CN3CCCCCC3)cc2Cl)c1 as the compound, how does the AC50 [6] read?
A: Its AC50 is 11.2 µM (active).

Q: And the AC50 [7]?
A: The AC50 was 0.555 µM (active).

Q: What about the AC50 [1] of the same compound?
A: The AC50 was 1.33 µM (active).

Q: And the outcome [8]?
A: Its outcome is “inactive”.

Q: And the outcome [9]?
A: Its outcome is “inactive”.

Q: And the AC50 [10]?
A: The AC50 was 7.83 µM (active).

Q: And the AC50 [11]?
A: Its AC50 is 5.95 µM (active).

Q: What about the AC50 [12] of the same compound?
A: The AC50 was 8.04 µM (active).

Q: What about the outcome [13] of the same compound?
A: Its outcome is “inactive”.

Q: And the AC50 [14]?
A: The AC50 was 0.665 µM (active).

Q: What about the AC50 [15] of the same compound?
A: The AC50 was 10.5 µM (active).

Q: Which outcome [1] does the source give for COc1ccc(-n2nc(C(F)F)cc2-c2ccc(S(C)=O)cc2)cc1 (centres undefined) here?
A: Its outcome is “inactive”.

Q: What about the outcome [2] of the same compound?
A: Its outcome is “inactive”.

Q: And the outcome [16]?
A: The outcome was “inactive”.

Q: What about the AC50 [12] of the same compound?
A: Its AC50 is 14.7 µM (active).

Q: Which outcome [5] does the source give for CCCN(C1CCN(C(=O)C2CCNCC2)CC1)[C@@H]1CCc2ccc(OC)cc2C1 here?
A: Its outcome is “inactive”.

Q: What about the outcome [7] of the same compound?
A: The outcome was “inactive”.

Q: And the AC50 [1]?
A: Its AC50 is 7.66 µM (active).

Q: What about the outcome [14] of the same compound?
A: Its outcome is “inactive”.

From PubChem BioAssay (EPA / NIEHS)
